Compound activity as filed in PubChem BioAssay.
The list is not random: actives were taken first. Their share in the collection is about 12%.
Sfp inh – qHTS Assay for Inhibitors of Bacillus subtilis Sfp phosphopantetheinyl transferase (PPTase); 4'-phosphopantetheinyl transferase ffp (Bacillus subtilis), Q9F4F7; Biochemical Sfp PPTase activity, qHTS; Potency, µM, inactives show largest response in the series, negative = inhibition, most hits filed as inhibitors; 310,000 compounds, 3.5% hits; AID 1490, 2009;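 note: the enzyme is Sfp with the accession as filed and its product quenches rhodamine fluorescence; 0% = enzyme reaction without inhibitor and -100% = no enzyme wells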
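Buffer: 50 mM Hepes-Na pH 7.6, 10 mM MgCl2, 0.01% Nonidet P-40, 0.01% BSA. Enzyme 15 nM, pre-exposed to compound 15 min; substrates then added and fluorescence change tracked over 30 min.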
G9a block – qHTS Assay for Inhibitors of Histone Lysine Methyltransferase G9a; G9a H3K9 monomethylation, AlphaScreen, 2 h; Histone-lysine N-methyltransferase EHMT2 (Homo sapiens), Q96KQ7; AID 504332, 2011; Potency, µM (titrated, usually from 102 µM), for inactives: at the top dose activity, negative = inhibition, hits mostly inhibitors; 350,000 compounds, 8.8% hits; note: % is set by controls: 0 for no effect and ±100 for the full control effect; nearly all actives have a fitted effect of over 75% in size
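Readings reflect AlphaScreen signal from monomethyl-H3K9 antibody detection. HMT at 20 nM; substrate b-H3K9 500 nM; cofactor SAM 20 uM; 2 h RT reaction; compounds tested as titrations in qHTS with 15 min preincubation.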
BAZ2B block – qHTS Assay for Inhibitors of BAZ2B; Potency, µM (titrated, usually from 114 µM), for inactives: at the top dose activity change, negative = inhibition, actives largely listed as inhibitors; Bromodomain adjacent to zinc finger domain protein 2B (Homo sapiens), Q9UIF8; AlphaScreen BAZ2B-H3K14Ac peptide displacement; AID 504333, 2011; 360,000 compounds, 4.4% hits; note: % is set by controls: 0 for no effect and ±100 for the full control effect; nearly all actives have a fitted effect of over 60% in size
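AlphaScreen luminescence quantifies BAZ2B engagement of H3K14Ac peptide; the protein and biotinylated peptide are both at 50 nM final, buffer PBS pH 7.4 with 0.01% Tween-20, all steps at room temperature.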
HP1b binding inh – HTS for Inhibitors of HP1-beta Chromodomain Interactions with Methylated Histone Tails | AlphaScreen HP1-beta / biotin-H3K9me3 peptide binding | Potency, µM (series often up to 114 µM), inactives show top-dose activity change, negative = inhibition, usual class: inhibitors | 390,000 compounds, 0.56% hits | AID 540317, 2011; note: nearly all actives have a fitted effect of over 70% in size
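AlphaScreen: HP1-beta (50 nM) preformed 30 min with biotin-H3(1-18)K9me3 peptide (50 nM) in PBS pH 7.4, 0.01% Tween-20. Compound added for 30 min at RT, then streptavidin donor/nickel chelate acceptor beads (10 ug/mL) for 30 min.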
JMJD2A Tudor – qHTS Assay for Inhibitors of JMJD2A-Tudor Domain; AlphaScreen JMJD2A-Tudor / H3K4me3 peptide binding; Potency, µM (highest dose often 114 µM), for the others: at the highest dose activity change, negative = inhibition, most hits filed as inhibitors; 390,000 compounds, 4.4% hits; AID 504339, 2011; note: % is set by controls: 0 for no effect and ±100 for the full control effect; nearly all actives have a fitted effect of over 50% in size
* = called active by the depositor; ? = inconclusive; nt = not tested or not shown; [ ] = dose if it differs, or a comment. Calls come from the whole dose curve; as a rule, active = well fitted curve in the direction sought with a large enough effect; inconclusive = small, poorly fitted or top-dose-only effect, or another doubt; inactive = no such curve, though single readings can be large; an effect the other way counts as inactive or inconclusive. Potency is the fitted concentration of half-maximal effect.

SMILES	Sfp inh	G9a block	BAZ2B block	HP1b binding inh	JMJD2A Tudor
COc1ccc(C2C(C(C)=O)=C(O)C(=O)N2CCc2c[nH]c3ccccc23)cc1OC (centres undefined)	-6%	25µM*	-33%	27%	-15%
Cc1cccc(/C=N\NC(=O)c2csnn2)c1	40µM*	9%[0.501 µM]	?	11%	79µM*
Cc1cccc(NC(=O)CSc2c3c(nc4ccccc24)CCC3)n1	12%	16%[59 µM]	-5%	26%	-1%
Cc1cc2occ(CC(=O)N(C)CC(=O)Nc3c(C)cccc3C)c2cc1C	nt	40µM*	1%	5%	-8%
Fc1ccccc1/C=N/N1CCN(Cc2ccccc2Cl)CC1	?	22%[0.501 µM]	50µM*	-17%	50µM*
CC(C)(C)OC(=O)N1CCN(C(=O)c2[nH]cnc2C(=O)NCc2ccccc2)CC1	nt	12%[0.501 µM]	4%	23%	-11%
COCCNC(=O)COc1cccc(Oc2ccccc2)c1	-2%	-1%[12.7 µM]	-6%	12%	-10%
CCCCN(C(=O)c1ccc(Br)o1)C1CCS(=O)(=O)C1 (centres undefined)	nt	50µM*	8%	38%	-4%
CCOC(=O)Nc1ccc(C(=O)c2ccncc2)cc1	3%	nt	8%	59%	7%
COc1cccc(NC(=O)CN(C)C(=O)Cc2ccc3c(c2)CCC3)c1	nt	?	8%	14%	-8%
O=C(NNS(=O)(=O)c1ccc(F)cc1)c1ccccc1	15%	nt	3%	6%	14µM*
COc1ccc(C2=C(Nc3ccc(Br)c(C)c3)c3ccccc3C2=O)cc1	nt	2.8µM*	?	?	?
CCCNC(=O)c1ccccc1NC(=O)c1ccccc1SC	-8%	25µM*	-26%	23%	-14%
Cc1nnc(-c2cnn(C)c2N)n1CCCN(C)C	16%	-39%	-22%	45%	3%
CN(CCC1CCOCC1)C(=O)CC1C(=O)NCCN1Cc1ccoc1 (centres undefined)	11%	7%	4%	48%	-12%
COc1ccc(/C=N/Nc2nnc(Cc3ccc(OC)c(OC)c3)c(=O)[nH]2)cc1OC	50µM*	3%[59 µM]	?	13%	?
COc1cc(/C=C2\CCc3c2nc2ccccc2c3C(=O)O)cc(OC)c1OC	?	14µM*	45µM*	-26%	89µM*
Cn1nc([N+](=O)[O-])c2c(-c3nc4ccccc4s3)c(N)n(C3CCCCC3)c2c1=O	14%	?	?	-3%	?
O=C(NCc1ccncc1)C(=O)N/N=C/c1ccccn1	?	20%	-25%	20%	-1%
O=C(COC(=O)c1ccccc1)NC1CCCCCC1	nt	nt	nt	33%	-10%
COC(=O)CCC(=O)Nc1cc(Cl)cc(Cl)c1	8%	nt	-5%	28%	2%
O=C(O)Cn1cc(/C=C2/NC(=O)N(c3ccc(Cl)cc3)C2=O)c2ccccc21	-10%	?	-27%	24%	-31%
CCC(C(=O)OC)n1cnc2c(nnn2-c2cccc(OC)c2)c1=O (centres undefined)	2%	4%	7%	31%	-11%
CCn1cc(C(=O)NCCN(C)C)c(=O)c2cc(F)c(N3CCN(C)CC3)cc21	-2%	50µM*	-1%	5%	-9%
C/C(=N\NC(=O)c1ccccc1O)c1ccc(Br)s1	10%	2%[59 µM]	6%	-3%	-22%
SMILES	Sfp inh	G9a block	BAZ2B block	HP1b binding inh	JMJD2A Tudor
COc1cccc(NC(=O)Nc2cc(C(=O)O)ccc2N2CC3CC(C2)c2cccc(=O)n2C3)c1 (centres undefined)	3%	15%	-26%	34%	-3%
CCOC(=O)N1CCC(n2c(SCC(=O)N3CCC(C)CC3)nc3ccccc3c2=O)CC1	79µM*	-8%[59 µM]	7%	26%	-20%
Nc1ncnc(Nc2ccccc2C(F)(F)F)n1	7%	-3%	7%	21%	5%
C=CCn1c(SCC(=O)NCc2ccco2)nnc1C1CCCCC1	nt	-51%	5%	21%	-7%
COc1cc(C(=O)N/N=C(\C)Cc2ccccc2)cc(OC)c1OC	-6%	14%	-8%	11%	8.9µM*
CC(=O)Nc1nc(-c2ccccc2)cc(-c2ccco2)c1C#N	nt	7%[2.33 µM]	-6%	36%	2%
